Source: PubChem BioAssay (EPA / NIEHS)
Active and inactive are the calls of the source. How the source made its calls: active means hit-call score of the fitted dose curve at least 0.9, where 1 is the maximum; inactive means score below 0.9.

read-out: Pro-epidermal growth factor (Homo sapiens) (UniProt P01133); test: LTEA_HepaRG_EGF: Life Technologies and Expression Analysis (LTEA) Assay for Epidermal growth factor (EGF) using HepaRG (AID 2283489); conditions: mRNA level, 48 h; actives raise or lower the signal
Experimental: LTEA_HepaRG is a cell based, multiplexed-readout assay that uses HepaRG, a human liver cell line, with measurements taken at 48 hours after chemical dosing on a 96-well plate.LTEA_HepaRG_EGF is one of 102 assay component(s) measured in the LTEA HepaRG cell culture assay. It is a marker of Cell proliferation, survival, death.Data from the assay component LTEA_HepaRG_EGF was analyzed into 1 endpoint. This assay endpoint, LTEA_HepaRG_EGF, was analyzed with bidirectional fitting relative to DMSO as the negative control and baseline of activity. Using a type of inducible reporter, measures of mRNA induction for gain or loss-of-signal activity can be used to understand regulation of transcription factor activity. To generalize the intended target to other relatable targets, this assay endpoint is annotated to the growth factor intended target family, where the subfamily is EGF-like domain.
A total of 1060 chemcials from the ToxCast library were tested in eight-point concentration-response experiments. Cell culture and cytotoxicity assays were conducted at Thermo Fisher Scientific's Custom Services facility (Madison, WI). A single lot of human HepaRG cells (Thermo Fisher Scientific, Frederick, MD) was used for the cell culture experiments. 96-well format collagen type I coated plates of human HepaRG cells were prepared using established methods. Briefly, cryopreserved HepaRG cells were thawed, plated at a density of approximately 100,000 cells/well in HepaRG Thaw, Plate, and General Purpose media (HPRG770, Thermo Fisher Scientific), and incubated for 48 hours. 0.5% DMSO was selected as vehicle control to balance the requisite need of DMSO in HepaRG cultures to maintain differentiation (for example, baseline metabolism, proportions of hepatocytes vs. cholangiocytes), while enabling further hepatic receptor pathway activation (for example, PXR and CAR) in response to chemical exposure. 48 hours after plating, the culture medium was replaced with HepaRG Serum-Free Incudtion Media. Cells were exposed to each test chemical in duplicate and maintained in CO2 incubators for another 48 hours. Chemical plates were thawed to room temperature and 200x concentrations of treatment groups were prepared. 8-point conentration-reponse curves were made with the highest exposure at 100 uM, followed by half-log dilutions, all in 0.5% DMSO. Each test plate contained variouse controls, induction positive controls (1mM phenobarbital), cytotoxicity positive controls ([…] aflatoxin B1), vehicle controls (0.5% DMSO), and total lysis controls (0.5% DMSO). Cell morphology images were taken using an Essen IncuCyte FLR automated microscope, with six 96-well plates imaged in about 24 minutes. Images were captured and exported and JPEG files. Spent culture media was transfered to black-well plates for the LDH assay, and remaining media was sorted at -80 C for later use. Cells were treated with RLT buffer and frozen until shipped for gene expression analysis. Total RNA was isolated from the cell suspension in 75 uL of Buffer RLT (Qiagen, Germantown, MD 20874) by Quintiles/Expression Analysis (Durham, NC) using a custom isolation procedure. Total RNA from each plate well was transferred to a preamplification plate. Fluidigm's 96.96 Dynamic ArrayTM (Fluidigm, Amsterdam, the Netherlands) technology was used for gene expression analyses by quantitative reverse transcription polymerase chain reaction (qRT-PCR, performed by Quintiles/Expression Analysis, Durham, NC)89. Standard TaqManTM Assays (Applied Biosystems/ThermoFisher Scientific, Foster City, CA) were used to assess the expression of 93 genes selected based on their selectivity and sensitivity to important hepatic receptors known to be modulated by environmental chemicals; importance in human hepatocyte functionality; and hepatotoxicity. […]

SMILES | outcome | AC50
CCCC(=O)O | inactive | –
CSc1ccc(Oc2ccc(S(N)(=O)=O)cc2CN(C)C)cc1C | inactive | –
O=C(O)c1cccnc1 | inactive | –
Cc1cc(Cc2ccc(N)c(C)c2)ccc1N | – | 50 µM (active)
COC(=O)CCC(=O)OC | inactive | –
CCC(C)N(C)C(=O)c1cc2ccccc2c(-c2ccccc2Cl)n1 (stereo not given) | inactive | –
CC(C)(C)c1ccccc1 | inactive | –
CC(COCC(C)OC(=O)c1ccccc1)OC(=O)c1ccccc1 (stereo not given) | inactive | –
O=Cc1ccccc1C=O | inactive | –
CC(N)=O | inactive | –
O=C1NC(=O)C(c2ccccc2)(c2ccccc2)N1 | inactive | –
Nc1nc(Cl)nc2c1ncn2[C@H]1C[C@H](O)[C@@H](CO)O1 | inactive | –
O=C(NS(=O)(=O)/C=C/c1cccs1)c1ccc(F)cc1Br | inactive | –
Cn1cnc2c1c(=O)[nH]c(=O)n2C | inactive | –
CCCCCCCCCC[N+](C)(C)[O-] | inactive | –
Cc1ccc(-c2cc(C(F)(F)F)nn2-c2ccc(S(N)(=O)=O)cc2)cc1 | inactive | –
O=NO | inactive | –
O=C(O)c1[nH]n(-c2ccc(S(=O)(=O)O)cc2)c(=O)c1N=Nc1ccc(S(=O)(=O)O)cc1 | inactive | –
CCCCC(CC)CO (stereo not given) | inactive | –
C/C=C/c1ccc(OC)cc1 | inactive | –

SMILES | outcome | AC50
CCOCCOCCO | inactive | –
CCc1cc(C2=C(C(=O)O)N(c3ccccc3C(F)(F)F)S(=O)(=O)c3ccccc32)cc2c1OCO2 | inactive | –
CC(=O)CC(c1ccccc1)c1c(O)c2ccccc2oc1=O (stereo not given) | inactive | –
Oc1ccc(O)cc1 | inactive | –
CS(=O)(=O)c1ccc([C@@H](C[C@H]2CCC(=O)C2)C(=O)Nc2cnccn2)cc1Cl | – | 23.5 µM (active)
Cc1cn([C@H]2C=C[C@@H](CO)O2)c(=O)[nH]c1=O | inactive | –
OCC(CO)n1cnc(-c2ccc(F)cc2)c1-c1ccnc(Oc2ccccc2)n1 | inactive | –
CC(C)(O)c1ccc(CNC(=O)c2cccnc2Oc2ccc(F)cc2)cc1 | inactive | –
CCCCCCCCCCCCCCOS(=O)(=O)O | inactive | –
CCCCC(CC)COP(=O)(OCC(CC)CCCC)OCC(CC)CCCC (stereo not given) | inactive | –
NC(=Nc1ccccc1)Nc1ccccc1 | inactive | –
CC(C)COC(=O)CCCCC(=O)OCC(C)C | inactive | –
CCCCC(CC)COC(=O)CCCCCCCC(=O)OCC(CC)CCCC (stereo not given) | inactive | –
CC(C)NCC(O)c1ccc(O)c(O)c1 (stereo not given) | inactive | –
CC(C)c1cccc(C(C)C)c1 | inactive | –
CCCCCCCC(=O)OC | inactive | –
O=C1CCCCC1 | inactive | –
CC1=C(C)S(=O)(=O)CCS1(=O)=O | – | 12 µM (active)
OCC(O)CO | inactive | –
CC(=O)[C@@]1(O)CC[C@H]2[C@@H]3CCC4=CC(=O)CC[C@]4(C)[C@H]3CC[C@@]21C | inactive | –
